Screening data: PubChem BioAssay, National Center for Advancing Translational Sciences (NCATS)
Hits are enriched below; roughly 8% of the tested compounds scored in any of these assays.
MCF10A rereplic – induces DNA re-replication in MCF 10a normal breast cells. actives 2.9% (n = 350,000). MCF 10A DNA re-replication, Hoechst nuclear intensity, 48 h. Potency, µM (highest dose often 46.1 µM), actives largely listed as activators; note: nearly all actives have a fitted effect of over 50% in size
KB-V1 cytotox – KB-V1 MDR subline cytotoxicity. KB-V1 MDR cells viability, CellTiter-Glo, 72 h. Potency, µM (series often up to 46.1 µM), usual class: cytotoxic. actives 3.4% (n = 400,000); note: nearly all actives have a fitted effect of over 60% in size
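Compound-treated KB-V1 multidrug-resistant cells, 72 h, 37 degrees C; viability by CellTiter-Glo. Fitted qHTS curves give the values.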
SW480 rerep – induces DNA re-replication in SW480 colon adenocarcinoma cells. SW480 DNA re-replication, Hoechst DNA content imaging, 48 h. actives 1.8% (n = 340,000). Potency, µM (titrated, usually from 46.1 µM), usual class: activators; note: nearly all actives have a fitted effect of over 55% in size
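Treated cells incubate 48 hr (37 C, 5% CO2), are stained 40 min with Hoechst, and nuclear fluorescence is enumerated; a rise in nuclei with high DNA signal marks re-replication.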
HT1080-NT tox – kills 2HG-producing HT-1080-NT fibrosarcoma cells | Potency, µM (titrated, usually from 46.1 µM), most hits filed as cytotoxic | AID 686970 | HT-1080-NT fibrosarcoma viability, CellTiter-Glo ATP luminescence, 48 h | actives 1.6% (n = 360,000);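 note: NT is the 2HG producing partner of a matched IDH1 knockdown line; nearly all actives have a fitted effect of over 55% in size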
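750 cells/well, RPMI + 5% FBS; 2 h settle, compound pin-transfer, 48 h at 37 degrees C. CellTiter-Glo 10 min RT, luminescence. Normalized to DMSO and media-only wells.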
HT1080 IDH1KD tx – kills HT-1080 cells with IDH1 knockdown; Potency, µM (highest dose often 46.1 µM), actives largely listed as cytotoxic; actives 2% (n = 360,000); HT-1080 IDH1 knockdown viability, ATP luminescence, 48 h; AID 686971
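Using the IDH1-knockdown HT-1080 line run in the same batch and compound series as the NT line, viability after 48 h at 37 °C was determined by CellTiter-Glo luminescence and expressed as % activity.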
KB-3-1 tox – kills parental KB-3-1 adenocarcinoma cells | KB-3-1 viability, CellTiter-Glo ATP luminescence, 72 h | Potency, µM (doses to about 46.1 µM), actives largely listed as cytotoxic | actives 1.4% (n = 400,000) | AID 1347075; note: nearly all actives have a fitted effect of over 60% in size
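Using CellTiter-Glo luminescence, growth of non-resistant KB-3-1 adenocarcinoma cells is assessed 72 h after pin-tool compound addition at 37 °C. Normalized responses across the concentration series yield fitted curves.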
Numbers stand for hits; i = inactive; ? = inconclusive; nt = not tested or not shown; [ ] = remark or other dose. Calls come from the whole dose curve; as a rule, active = well fitted curve in the direction sought with a large enough effect; inconclusive = small, poorly fitted or top-dose-only effect, or another doubt; inactive = no such curve, though single readings can be large; an effect the other way counts as inactive or inconclusive.

SMILES	MCF10A rereplic	KB-V1 cytotox	SW480 rerep	HT1080-NT tox	HT1080 IDH1KD tx	KB-3-1 tox
COC(=O)c1[nH]c(C)c(/C(O)=C2\C(=O)C(=O)N(CCN(C)C)C2c2cccs2)c1C (stereo not given)	i	i	i	i	i	i
COc1ccc(-c2sc3ccccc3c2C#Cc2cncn2C)cc1	?	i	i	?	?	?
O=C(CCSc1ccccc1)NNC(=O)c1ccccc1F	i	i	?	i	i	i
Nc1c(Cl)ncnc1N1CCN(c2ncnc(Cl)c2N)CC1	i	i	0.23µM	i	i	i
CCc1ccccc1NC(=O)Cn1nnc(C(=O)NCc2cccc(OC)c2)c1N	7.31µM	?	?	i	?	7.31µM
S=C(Nc1ccc(Oc2ccccc2)cc1)NC1CCCCCC1	15µM	?	i	?	?	?
C/C(=N\OCC(=O)Nn1c(C)nc2ccccc2c1=O)c1ccccc1	i	16.4µM	i	i	i	i
CN(Cc1ccccc1)C(=O)c1cccc(NC(=O)Cc2ccc(NC(=O)C3CCN(C(=O)CCc4ccccc4)CC3)cc2)c1	i	i	i	i	i	?
CCOC(=O)C(=Cc1ccc(-n2ccnc2)cc1)C(=O)OCC	2.6µM	?	6.5µM	10µM	5.8µM	21µM
COCc1cc(C)nc(SCC(=O)Nc2cccc(C)c2C)c1C#N	i	i	i	i	i	i
Cc1ccc(C)n1-c1ccc(C(=O)NC2CCN(Cc3ccccc3)CC2)cc1	?	2.31µM	?	i	i	?
Nc1cc(=O)[nH]c(SCCSc2cc(Cl)ccc2Cl)n1	i	0.411µM	i	i	i	0.731µM
O=C(COc1cccc2c1CCN(Cc1ccc(Br)cc1)C2=O)N1CCOCC1	i	4.1µM	i	i	i	?
CCOc1ccc(-n2c(SCC(=O)c3ccccc3)nc3c([nH]c4ccccc43)c2=O)cc1	nt	i	nt	nt	nt	i
CCc1ccc2nc(Nc3ccc(OC)cc3OC)c(C#N)cc2c1	?	i	i	i	i	i
CCOC(=O)CSc1nnc(CNc2ccc(Cl)cc2)n1-c1ccccc1	i	i	i	i	i	i
Cc1ccc(C(NC(=O)C2CCN(Cc3ccc(Oc4ccccc4)cc3)CC2)c2ccccn2)cc1 (stereo not given)	nt	i	nt	15µM	21µM	i
COc1cc(C(=S)N2CCCC2)cc(OC)c1OC	3.7µM	i	i	i	i	i
O=C(Nc1ccc(Cl)c(C(F)(F)F)c1)C(Cc1ccccc1)NS(=O)(=O)c1ccc(Br)s1 (stereo not given)	nt	i	nt	nt	nt	i
COc1cc(/C=C(\C#N)c2nc3ccc(C)cc3[nH]2)ccc1OCc1ccc(C)cc1	nt	i	nt	nt	nt	i
Nc1cc(Cc2ccccc2)ccc1O	?	18µM	i	i	i	i
O=C(Nc1ccccc1N1CCCC1)C1CCN(S(=O)(=O)c2ccc(F)cc2)CC1	i	8.2µM	?	i	i	?
CCN1CCN(c2nc3c(C)cccn3c(=O)c2/C=C(\C#N)C(=O)NCCOC)CC1	16µM	i	6.5µM	i	i	?
COc1cc(/C=C2\CCCc3c2nc2ccccc2c3C(=O)O)cc([N+](=O)[O-])c1O	i	i	i	i	i	i
CN(C)S(=O)(=O)c1ccc2c(c1)/C(=C/c1cc3c([nH]1)CCCC3)C(=O)N2	?	?	10µM	i	i	i
SMILES	MCF10A rereplic	KB-V1 cytotox	SW480 rerep	HT1080-NT tox	HT1080 IDH1KD tx	KB-3-1 tox
O=S1(=O)CCOC[C@H](Cc2ccccc2)N1Cc1cccc(C(F)(F)F)c1	i	?	?	i	i	i
CC(C)CCNC(=O)c1ccc2c(c1)NC(=O)C(C(C)C)N2 (stereo not given)	nt	i	nt	nt	nt	i
COc1cccc(NC(=O)Nc2ccncc2)c1	i	i	i	i	i	i
Cn1c(/C=C/c2ccc(Cl)cc2Cl)c([N+](=O)[O-])c(=O)n(C)c1=O	2.9µM	?	9.2µM	i	i	7.3µM
COC(=O)c1ccc2nc(-c3ccc(Cl)cc3)c(Cc3ccccc3OC)n2c1	nt	i	nt	i	i	i
C=CCOc1ccc(C2C(C#N)=C(N)N(Nc3ccccc3)C3=C2C(=O)CCC3)cc1OC (stereo not given)	23µM	i	?	?	?	?
CCOC(=O)c1ccc(S(=O)(=O)N2CC(=O)Nc3ccccc32)cc1	?	i	15µM	i	i	i
CN(CC(O)CON=C1c2ccccc2-c2ccccc21)S(=O)(=O)c1ccc(Br)cc1 (stereo not given)	16µM	18µM	?	?	?	?
CC(=O)Nc1ccc(NS(=O)(=O)c2ccc(-c3cnc(C4CC4)o3)cc2)cc1	i	i	i	i	i	i
COc1ccccc1NS(=O)(=O)c1ccc(OC)c([N+](=O)[O-])c1	i	i	i	i	i	i
Nc1ncnc(Nc2ccc(F)cc2)n1	i	i	i	i	i	i
Cc1ccc(N(C(=O)CCl)C(C(=O)NC2CCCCC2)c2cccnc2)cc1C (stereo not given)	7.3µM	3.7µM	?	1.6µM	1.6µM	3.7µM
COc1cccc(C2=NOC(C(=O)Nc3cc(OC)c(OC)c(OC)c3)C2)c1 (stereo not given)	?	21µM	i	i	i	i
CC1=CC(=NOC(=O)c2cccc([N+](=O)[O-])c2)C=C(C)C1=O	?	i	?	?	?	i
CCOC(=O)c1ccc(NS(=O)(=O)c2cc3c(cc2C)n(C)c(=O)c(=O)n3C)cc1	nt	?	nt	nt	nt	i
CC(=O)N1C=CN(C(C)=O)C(c2cn(C)c3ccccc23)C1c1cn(C)c2ccccc12 (stereo not given)	i	23µM	i	i	i[9.24 µM]	?
CCOC(=O)c1c(C)[nH]c(C)c1S(=O)(=O)NCC(=O)Nc1cccc(C(F)(F)F)c1	nt	i	nt	nt	nt	i
CC1CCC(C(C)C)C(OC(=O)COC(=O)c2cc(O)ccc2N)C1 (stereo not given)	23.1µM	i	25.9µM	?	?	i
CCOC(=O)c1sc2nc3c(SCC(=O)O)cc(C(=O)c4cc(F)ccc4O)cn3c(=O)c2c1C	3.3µM	i	i	i	i	i
COCCCn1c(=O)c2sccc2n2c(CCCC(=O)Nc3ccc(F)c(F)c3)nnc12	nt	i	nt	nt	nt	i
CC(=O)c1cccc(NC(=O)C2Cc3c(-c4ccccc4)ccnc3O2)c1 (stereo not given)	nt	i	nt	i	i	i
Cn1c(CNC(=O)OC(C)(C)C)n[nH]c1=S	i	i	i	i	i	i
COc1ccc(C2Nc3ccccc3C(=O)N2c2cccc3ccccc23)cc1COc1c(C)cccc1C (stereo not given)	nt	i	nt	nt	nt	13µM
Cn1nnc2c[n+](CC(=O)c3ccc(Cl)cc3)cc(Br)c21	?	i	?	?	?	?
